Measurements published in PubChem BioAssay (NCATS).
Inconclusive results are not listed. Activity calls are given as the source filed them. The call rests on the fitted dose curve; in most records, active means well fitted curve in the direction sought with a large enough effect; inconclusive means small, poorly fitted or top-dose-only effect, or another doubt; inactive means no such curve, though single readings can be large; an effect the other way counts as inactive or inconclusive.

tested on: not listed separately; assay: qHTS for Inhibitors of ATXN expression: Validation of Cytotoxic Assay (AID 588349); settings: cytotoxicity counter-screen for ATXN expression inhibitors, cell viability; series mostly up to 57.1 µM; activity change, negative = cytotoxicity: at the top concentration; further: on the % scale 0 is the no-effect control and ±100 the full control effect
In short: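 HEK293 cells treated with titrated compound for 72 hr at 37 degrees C; viability read as intracellular ATP by CellTiter Glo luminescence.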

Row | SMILES | activity change, negative = cytotoxicity | outcome
1 | NC1CC1c1ccccc1 (stereo not drawn) | -8.53% (inactive) | –
2 | CCCN1CCO[C@@H]2c3cc(O)ccc3OC[C@H]21 | – | inactive
3 | S=C(NC1CCCCC1)N1CCC(c2cnc[nH]2)CC1 | -16.5% (inactive) | –
4 | NC(=O)CN1CC(O)CC1=O (stereo not drawn) | -21.4% (inactive) | –
5 | CC(C)Oc1cccnc1N(C)C1CCN(Cc2ccccc2)CC1 | -7.62% (inactive) | –
6 | NCCc1c[nH]c2ccccc12 | -14.3% (inactive) | –
7 | Cc1nccc2c1[nH]c1ccccc12 | -17.7% (inactive) | –
8 | Cn1cnc(CCN)c1 | -7.13% (inactive) | –
9 | CN1C2CCC1CC(OC(=O)c1cc(Cl)cc(Cl)c1)C2 (stereo not drawn) | -16.7% (inactive) | –
10 | C[C@]12N[C@H](Cc3ccccc31)c1ccccc12 | -7.33% (inactive) | –
11 | NCc1cc(=O)[nH]o1 | -8.51% (inactive) | –
12 | CCCCc1ccc(C(=O)O)nc1 | -8.78% (inactive) | –
13 | CC[C@@H](C(N)=O)N1CCCC1=O | -7.5% (inactive) | –
14 | COc1cc(C(O)CN)ccc1O (stereo not drawn) | -6.31% (inactive) | –
15 | CCCN(CCC)C1CCc2ccc(O)cc2C1 (stereo not drawn) | -18.8% (inactive) | –
16 | O=C1CCCN1CC#CCN1CCCC1 | 0.581% (inactive) | –
17 | O=C(O)Cc1cnc[nH]1 | -7.88% (inactive) | –
18 | CC(=O)[C@H]1CCC2C3CC[C@H]4C[C@H](O)CC[C@]4(C)C3CC[C@@]21C (stereo partly drawn) | -7.62% (inactive) | –
19 | O=C(O)CC[N+](=O)[O-] | -13.6% (inactive) | –
20 | CC(=O)NCCc1c[nH]c2ccccc12 | -17.8% (inactive) | –
21 | c1ccc(C2(c3ccccc3)CC2C2=NCCN2)cc1 (stereo not drawn) | -23.5% (inactive) | –
22 | O=C(O)[C@@H]1CCN1 | -10.2% (inactive) | –
23 | C[C@@H]1O[C@H](C[N+](C)(C)C)C[C@H]1O | -12% (inactive) | –

tested on: not listed separately; assay: qHTS for Inhibitors of ATXN expression: Validation (AID 588378); settings: cell-based ATXN2 expression reporter assay, luminescence; series mostly up to 57.1 µM; activity change, negative = inhibition: at the top concentration; further: nearly all actives have a fitted effect of over 75% in size; further: potency means the concentration at half of the fitted maximal effect; on activity change, negative = inhibition: on the % scale 0 is the no-effect control and ±100 the full control effect
In short: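 Compounds were pinned onto attached HEK293 cells carrying an ATXN2-firefly luciferase construct and incubated 24 hrs at 37 degrees C. Each well then received a fluorescent viability reagent followed by luciferase substrate for end-point luminescence.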

Row | SMILES | activity change, negative = inhibition | Potency
24 | NC1CC1c1ccccc1 (stereo not drawn) | -3.38% (inactive) | –
25 | CCCN1CCO[C@@H]2c3cc(O)ccc3OC[C@H]21 | – | inactive
26 | S=C(NC1CCCCC1)N1CCC(c2cnc[nH]2)CC1 | -6.63% (inactive) | –
27 | NC(=O)CN1CC(O)CC1=O (stereo not drawn) | -25.1% (inactive) | –
28 | CC(C)Oc1cccnc1N(C)C1CCN(Cc2ccccc2)CC1 | -18.8% (inactive) | –
29 | NCCc1c[nH]c2ccccc12 | -11.1% (inactive) | –
30 | Cc1nccc2c1[nH]c1ccccc12 | -17.8% (inactive) | –
31 | Cn1cnc(CCN)c1 | 10.8% (inactive) | –
32 | C[N+]1(C)C2CC(OC(=O)[C@H](CO)c3ccccc3)CC1C1OC12 (stereo partly drawn) | -0.352% (inactive) | –
33 | Cc1c(C(=O)c2cccc3ccccc23)c2cccc3c2n1[C@H](CN1CCOCC1)CO3 | – | 15.8 µM (active)
34 | C[C@]12N[C@H](Cc3ccccc31)c1ccccc12 | -15.8% (inactive) | –
35 | NCc1cc(=O)[nH]o1 | -3.26% (inactive) | –
36 | CCCCc1ccc(C(=O)O)nc1 | -12.1% (inactive) | –
37 | CC[C@@H](C(N)=O)N1CCCC1=O | -3.81% (inactive) | –
38 | COc1cc(C(O)CN)ccc1O (stereo not drawn) | -5.79% (inactive) | –
39 | CCCN(CCC)C1CCc2ccc(O)cc2C1 (stereo not drawn) | -22% (inactive) | –
40 | O=C1CCCN1CC#CCN1CCCC1 | 9.23% (inactive) | –
41 | Oc1ccc2c3c1O[C@H]1c4[nH]c5c(c4C[C@@]4(O)[C@@H](C2)N(CC2CC2)CC[C@]314)C[C@@]1(O)[C@H]2Cc3ccc(O)c4c3[C@@]1(CCN2CC1CC1)[C@H]5O4 | 2.79% (inactive) | –
42 | O=C(O)Cc1cnc[nH]1 | -8.22% (inactive) | –
43 | CC(=O)[C@H]1CCC2C3CC[C@H]4C[C@H](O)CC[C@]4(C)C3CC[C@@]21C (stereo partly drawn) | 2.35% (inactive) | –
44 | O=C(O)CC[N+](=O)[O-] | -24.3% (inactive) | –
45 | CC(=O)NCCc1c[nH]c2ccccc12 | -12.3% (inactive) | –
46 | O=C(O)[C@@H]1CCN1 | -4.56% (inactive) | –
47 | C[C@@H]1O[C@H](C[N+](C)(C)C)C[C@H]1O | -4.48% (inactive) | –
48 | CN[C@@H]1C[C@@H](c2ccc(Cl)c(Cl)c2)c2ccccc21 | – | 20 µM (active)
49 | C=CCN1CC[C@]23CCCCC2[C@H]1Cc1ccc(O)cc13 (stereo partly drawn) | -17.2% (inactive) | –
50 | CC[C@@]1(O)C(=O)OCc2c1cc1n(c2=O)Cc2cc3ccccc3nc2-1 | -81.2% (inactive) | –

biological target: DNA dC->dU-editing enzyme APOBEC-3G (Homo sapiens) (UniProt Q9HC16); assay: qHTS for inhibitors of Vif-A3G interactions: Validation (AID 588379); settings: Vif-A3G protein interaction assay; series mostly up to 46.1 µM; activity change, negative = inhibition: at the top concentration; further: 0% is about no effect
Sequence (Q9HC16 whole entry, looked up): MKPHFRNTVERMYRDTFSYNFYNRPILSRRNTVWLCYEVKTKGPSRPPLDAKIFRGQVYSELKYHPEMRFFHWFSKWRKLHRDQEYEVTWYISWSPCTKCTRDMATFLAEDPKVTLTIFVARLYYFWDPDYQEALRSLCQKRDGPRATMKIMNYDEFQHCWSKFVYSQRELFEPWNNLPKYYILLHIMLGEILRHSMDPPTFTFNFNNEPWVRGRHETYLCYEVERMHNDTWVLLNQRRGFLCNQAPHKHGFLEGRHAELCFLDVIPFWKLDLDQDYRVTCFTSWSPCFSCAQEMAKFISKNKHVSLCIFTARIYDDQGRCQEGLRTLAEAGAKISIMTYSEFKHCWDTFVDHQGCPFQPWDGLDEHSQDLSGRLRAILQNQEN
In short: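 HeLa cells stably expressing Vif and A3G-eYFP, 700 cells/well, incubated overnight at 37 deg C, then exposed to compound overnight at 37 deg C. Inhibition of Vif-mediated degradation read as increased yellow fluorescence (Ex 488/Em 500-530) by laser-scanning cytometry.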

Row | SMILES | activity change, negative = inhibition | outcome
51 | S=C(NC1CCCCC1)N1CCC(c2cnc[nH]2)CC1 | -1.94% (inactive) | –
52 | CCCN1CCO[C@@H]2c3cc(O)ccc3OC[C@@H]21 | -4.51% (inactive) | –
53 | Cc1nccc2c1[nH]c1ccccc12 | – | inactive
54 | C[C@H]1CCCC=CC2C[C@H](O)C[C@@H]2[C@H](O)C=CC(=O)O1 (stereo partly drawn) | -2.2% (inactive) | –
55 | O=c1cccc2n1CC1CNC[C@H]2C1 | -2.75% (inactive) | –
56 | NCc1cc(=O)[nH]o1 | 1.39% (inactive) | –
57 | CCCCc1ccc(C(=O)O)nc1 | -1.15% (inactive) | –
58 | O=C1CCCN1CC#CCN1CCCC1 | -3.35% (inactive) | –
59 | Cc1nc(-c2ccc(-c3ccc(C(=O)N4CCc5cc6c(cc54)C4(CCN(C)CC4)CO6)cc3)c(C)c2)no1 | -1.52% (inactive) | –
60 | CCCCCC[C@H]1C(=O)O[C@H](C)[C@H](NC(=O)c2cccc(NC=O)c2O)C(=O)O[C@@H](C)[C@@H]1OC(=O)CC(C)C | -3.23% (inactive) | –
61 | CC(=O)NCCc1c[nH]c2ccccc12 | -7.11% (inactive) | –
62 | COc1ccc(C(=O)c2c(C)n(CCN3CCOCC3)c3cc(I)ccc23)cc1 | -0.711% (inactive) | –
63 | CC[C@@]1(O)C(=O)OCc2c1cc1n(c2=O)Cc2cc3ccccc3nc2-1 | 3.49% (inactive) | –
